Screening results from PubChem BioAssay.
T cruzi growth-1: inhibitors of T. cruzi proliferation. T. cruzi beta-gal in NIH3T3, GalScreen luminescence, 90 h. inhibition, % at 8.34 µM. 77,000 compounds, 5.9% hits. AID 624255;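 active = mean inhibition above about 93%, with at least 55% of replicates each passing it, limit read from the data, passing the limit was not always enough; inconclusive = only one of those two conditions holds; inactive = neither condition holds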
Pf Dd2 inh: P. falciparum Dd2 growth inhibition; activity change, % at 10 µM; 94,000 compounds, 2.3% hits; SYBR Green, 72 h; active compounds read low; in the data active = activity change below about -80%; inconclusive = no clear call, values can overlap the other calls
C diff growth: C. difficile growth inhibition; Clostridium difficile clinical isolate growth, OD600, 24 h; active compounds read low; growth activity, negative = inhibition, % at 16 µg/mL (by protocol); 86,000 compounds, 0.25% hits;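 active = mean growth activity at or below -80% and every replicate also at or below -80%; inconclusive = mean at or below -80% but some replicate above -80%; inactive = mean growth activity above -80%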
T cruzi growth-2: Trypanosoma cruzi proliferation inhibition. shares compounds with T cruzi growth-1. AID 651739. inhibition, % at 8.35 µM. 5,600 compounds, 72% hits. T. cruzi beta-gal in NIH3T3, GalScreen luminescence, 90 h;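 active = mean replicate inhibition above about 95% and at least 55% of replicates individually reaching it, limit read from the data; inconclusive = only one of the two criteria is met; inactive = neither criterion is met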
T cruzi growth-3: inhibitors of T. cruzi proliferation; 5,600 compounds, 21% hits; T. cruzi beta-gal in NIH3T3, GalScreen luminescence, 90 h; shares compounds with T cruzi growth-1; inhibition, % at 2.09 µM;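 active = mean inhibition above about 95%, with at least 55% of replicates also reaching it, limit read from the data; inconclusive = meets just one of the two conditions; inactive = meets neither condition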
3T3 cytotox: NIH/3T3 (mouse) viability loss. NIH/3T3 viability, CellTiter-Glo ATP luminescence, 90 h. shares compounds with T cruzi growth-1. 5,600 compounds, 14% hits. AID 651742. cytotoxicity (signal decrease), % at 8.35 µM;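 active = mean signal decrease across replicates above about 35% based on untreated-well scatter, with enough replicates individually passing, limit read from the data; inconclusive = no rule stated though some were filed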
NIH3T3 tox 2: cytotoxicity in mouse NIH/3T3 fibroblasts. AID 651744. shares compounds with T cruzi growth-1. 5,600 compounds, 56% hits. inhibition, % at 24.9 µM. NIH/3T3 viability, CellTiter-Glo ATP luminescence, 90 h;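 active = mean loss of cell viability signal at or above a set limit, and enough replicates individually reaching it; inconclusive = meets only the mean limit or only the replicate share; inactive = meets neither condition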
Large screens that a line does not name were inactive (follow-up assays come after a bar, where shown). Most compounds without a hit are left out; they make up all but 6.8% or so of the library.

C[C@@H]1CCCCO[C@@H](CN(C)C(=O)Nc2cccc3ccccc23)[C@H](C)CN([C@@H](C)CO)C(=O)c2cc(NS(=O)(=O)c3cccs3)ccc2O1	T cruzi growth-1 101 | T cruzi growth-2 107 | T cruzi growth-3 inactive | 3T3 cytotox inactive | NIH3T3 tox 2 inactive
Cn1cnc(S(=O)(=O)N2CC[C@@H]3[C@@H](CO)Nc4ccc(-c5ccccc5)cc4[C@@H]32)c1	T cruzi growth-1 104 | T cruzi growth-2 96 | T cruzi growth-3 inactive | 3T3 cytotox inactive | NIH3T3 tox 2 inactive
CN1C(=O)c2cc(NC(=O)c3ccc(F)c(F)c3)ccc2OC[C@@H]2O[C@@H](CC(=O)N[C@H]3CCN(Cc4ccccc4)C3)CC[C@H]21	T cruzi growth-1 99 (no result: Pf Dd2 inh) | T cruzi growth-2 inconclusive | T cruzi growth-3 inactive | 3T3 cytotox inactive | NIH3T3 tox 2 inactive
O=C(Nc1cccc(F)c1)N1CCCCN2[C@H](CO)[C@H](c3ccc(C#Cc4cccnc4)cc3)[C@@H]2C1	none
C[C@H]1CN([C@@H](C)CO)C(=O)c2ccccc2-c2ccccc2CO[C@@H]1CN(C)C(=O)Nc1ccnc(N2CCOCC2)c1	T cruzi growth-1 108 | T cruzi growth-2 101 | T cruzi growth-3 inconclusive | 3T3 cytotox inactive | NIH3T3 tox 2 inactive
C[C@H](CO)N1C[C@H](C)[C@@H](CN(C)C(=O)C2CC2)OCc2ccccc2-c2c(n(C)c3ccccc23)C1=O	none
C[C@H](CO)N1C[C@H](C)[C@H](CN(C)C(=O)C2CCCCC2)Oc2cc(C3=CCCC3)ccc2S1(=O)=O	none
C[C@@H]1CCCCO[C@H](CN(C)S(=O)(=O)c2ccc(F)cc2)[C@@H](C)CN([C@H](C)CO)C(=O)c2cc(NC(=O)c3ccccc3)ccc2O1	none (no result: T cruzi growth-1)
OC[C@@H]1[C@H](c2ccc(-c3ccccc3F)cc2)[C@@H]2CN(Cc3cncnc3)CCCCN12	T cruzi growth-1 110 | T cruzi growth-2 inactive | T cruzi growth-3 inactive | 3T3 cytotox inactive | NIH3T3 tox 2 50
C[C@@H]1CCCCO[C@@H](CN(C)C(=O)c2ccccc2)[C@H](C)CN([C@H](C)CO)C(=O)c2cc(NS(=O)(=O)c3cccs3)ccc2O1	none
COc1cccc(-c2ccc3c(c2)O[C@@H](CN(C)C(=O)C2CCCCC2)[C@H](C)CN([C@H](C)CO)S3(=O)=O)c1	T cruzi growth-1 105 | T cruzi growth-2 96 | T cruzi growth-3 inactive | 3T3 cytotox inactive | NIH3T3 tox 2 91
CCCN(C)C[C@H]1OCCCC[C@@H](C)Oc2ccc(NC(=O)C3CCCCC3)cc2C(=O)N([C@H](C)CO)C[C@H]1C	none
C[C@H](C(=O)N(C)C[C@@H]1OCc2ccccc2-c2ccccc2C(=O)N([C@H](C)CO)C[C@@H]1C)c1ccccc1	none
N#C[C@H]1[C@H](c2ccc(C3=CCCC3)cc2)[C@H](CO)N1c1nc(-c2ccccc2)cs1	none
Cc1noc(C)c1S(=O)(=O)N(C)C[C@@H]1Oc2ccc(NC(=O)Nc3ccc4c(c3)OCO4)cc2CC(=O)N([C@@H](C)CO)C[C@H]1C	none (no result: T cruzi growth-1)
C[C@@H]1CN([C@H](C)CO)C(=O)c2cccc(NC(=O)C3CCCCC3)c2O[C@@H]1CN(C)C(=O)Nc1ccc2c(c1)OCO2	none
COc1ccc(S(=O)(=O)N(C)C[C@H]2Oc3cc(C#CC4CC4)ccc3S(=O)(=O)N([C@@H](C)CO)C[C@H]2C)cc1	T cruzi growth-1 110 | T cruzi growth-2 109 | T cruzi growth-3 inconclusive | 3T3 cytotox inactive | NIH3T3 tox 2 57
COc1ccc(S(=O)(=O)Nc2ccc3c(c2)C(=O)N([C@H](C)CO)C[C@H](C)[C@@H](CN(C)C(=O)Nc2cccc4ccccc24)OCCCC[C@@H](C)O3)cc1	none (no result: C diff growth)
COc1ccccc1C#Cc1ccc([C@@H]2[C@H](CO)N3CCCCN(C(=O)C4CCC4)C[C@@H]23)cc1	none
CCCNC(=O)C[C@H]1CC[C@H]2[C@@H](COC[C@@H](O)CN2C(=O)Nc2cccc(Cl)c2)O1	none (no result: T cruzi growth-1)
Cc1ccc(S(=O)(=O)N[C@H]2C=C[C@@H](CC(=O)N3CCc4ccccc4C3)O[C@@H]2CO)cc1	none
CCCC#Cc1ccc2c(c1)O[C@H](CN(C)C(=O)Nc1ccccc1F)[C@H](C)CN([C@H](C)CO)S2(=O)=O	none (no result: T cruzi growth-1)
O=C(CN1CCOCC1)N1CCCCN2[C@H](CO)[C@@H](c3ccc(C#Cc4ccccc4F)cc3)[C@H]2C1	T cruzi growth-1 110 | T cruzi growth-2 97 | T cruzi growth-3 inactive | 3T3 cytotox 54 | NIH3T3 tox 2 95
COc1cccc(-c2ccc3c(c2)O[C@H](CN(C)C(=O)C2CCCCC2)[C@@H](C)CN([C@H](C)CO)S3(=O)=O)c1	T cruzi growth-1 99 | T cruzi growth-2 101 | T cruzi growth-3 inactive | 3T3 cytotox inactive | NIH3T3 tox 2 43
